Reference: PubChem BioAssay (NCI)
Compounds without any hit were thinned out: in the full panel of roughly 83,000, 20% have a hit.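 Plates (96-well) were seeded with cells, treated with compound at one concentration, and incubated for 48 hours before percent growth was determined.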 Calls of active or inactive are those of the source. How the source made its calls: active means growth percent below 10; inactive means the rest.

Experiments:
Assay in all cases: NCI-60 one-dose screen, 48 h (100 = growth as untreated, 0 = no growth, -100 = all killed)
Conditions in all cases: 10 µM unless noted
[1] = tested on: DU-145 prostate
[2] = tested on: K-562 leukemia
[3] = tested on: MALME-3M melanoma
[4] = tested on: MDA-MB-231 breast
[5] = tested on: RXF 393 renal
[6] = tested on: SF-268 CNS
[7] = tested on: SF-295 CNS
[8] = tested on: SF-539 CNS
[9] = tested on: UACC-257 melanoma
[10] = tested on: M14 melanoma

Measured: growth

CN(C)C(=O)Oc1ccc(Br)cc1
inactive: [1] 107% | [2] 96.5% | [3] 98% | [4] 105% | [5] 107% | [6] 110% | [7] 91.3% | [8] 108% | [9] 95% | [10] 104%

COc1ccc(C2=N[C@@H](Cc3ccccc3)C(=O)Nc3ccsc32)cc1
inactive: [1] 71.3% | [2] 16.2% | [3] 48.6% | [4] 55.9% | [5] 34.3% | [6] 55.1% | [7] 37% | [8] 44.9% | [9] 44% | [10] 20.7%

CN1CCCCC1C(C)(O)c1ccccc1 (stereo not given)
inactive: [1] 111% | [2] 114% | [3] 97.6% | [4] 112% | [5] 116% | [6] 101% | [7] 96.2% | [8] 93.6% | [9] 96.5% | [10] 92.9%

CC1=C([Te]c2ccc(O)cc2)C(=O)c2ccccc2C1=O
active: [1] 7.43% | [2] -36.6% | [3] 5.22% | [4] 3.12% | [5] -0.398% | [7] -37.4% | [8] -19.1% | [10] -24.2%
inactive: [6] 13.8% | [9] 11.7%

CC[C@H](C)[C@@H]([C@@H](CC(=O)N1CCC[C@H]1[C@H](OC)[C@@H](C)C(=O)N[C@H](C)[C@@H](O)c1ccccc1)OC)N(C)C(=O)[C@@H](NC(=O)[C@@H](NC)C(C)C)C(C)C
inactive: [1] 10.5% | [2] 11% | [3] 55.6% | [4] 16.9% | [5] 46% | [6] 39% | [7] 10.8% | [9] 65.7%
active: [8] -13.9% | [10] 1.24%

Cc1c(O)c(CN(CCCl)CCCl)cc(CN(CCCl)CCCl)c1O
inactive: [1] 107% | [2] 103% | [3] 93.1% | [4] 93.5% | [5] 97.6% | [6] 88.4% | [7] 93.9% | [8] 82.5% | [9] 92.8% | [10] 92.4%

CC[C@H](C)[C@H](NC(=O)c1cccn1C)C(=O)N(C)[C@H](C[C@@H](OC(C)=O)c1nc(C(=O)N[C@@H](Cc2ccccc2)C[C@H](C)C(=O)OC)cs1)C(C)C
inactive: [3] 73.6% | [6] 19.1% | [9] 51.8%
active: [1] 5.31% | [2] 6.81% | [4] -13.7% | [5] 3.6% | [7] 7.85% | [8] -12.7% | [10] -0.428%

Fc1ccc(C2=CCNCC2)cc1
active: [9] -21.6%
inactive: [1] 111% | [2] 108% | [3] 95.5% | [4] 80.7% | [5] 97.7% | [6] 96.8% | [7] 77.8% | [8] 93.4% | [10] 98.9%

Cn1cc(-c2csc(-c3cn(CCCCN4CCCCC4)c4ccc(F)cc34)n2)c2cccnc21
active: [1] -81% | [2] -76.1% | [3] -68.4% | [9] -42.6% | [10] -78.7%
inactive: [4] 71.4% | [5] 26.8% | [6] 72% | [7] 99.7% | [8] 75.3%

O=C1NC(=O)C(=Cc2cn(C(=O)c3ccccc3)c3ccccc23)C(=O)N1
inactive: [1] 113% | [2] 141% | [3] 90.5% | [4] 88.9% | [5] 45% | [6] 102% | [7] 116% | [8] 87.6% | [9] 87% | [10] 95.3%

Clc1cccc(NCOOC2(OOCNc3cccc(Cl)c3)CCCCCC2)c1
inactive: [1] 103% | [2] 32.6% | [3] 97% | [4] 103% | [5] 114% | [6] 94.3% | [7] 90.4% | [8] 86.8% | [9] 112% | [10] 97.3%

N#CC1(c2ccccc2)CCN(Cc2ccccc2)CC1
inactive: [1] 107% | [2] 98.3% | [3] 138% | [4] 110% | [5] 105% | [6] 94.9% | [7] 89.9% | [8] 107% | [9] 115% | [10] 106%

CNC(=O)Oc1ccc(N(C)C)cc1C(C)C
inactive: [1] 101% | [2] 129% | [3] 72.1% | [4] 103% | [5] 73.8% | [6] 101% | [7] 118% | [8] 89.7% | [9] 105% | [10] 97.2%

CCOP(=O)(Cc1ccc(C#N)cc1)OCC
inactive: [1] 116% | [2] 100% | [3] 108% | [4] 100% | [5] 115% | [6] 112% | [7] 108% | [8] 109% | [9] 88.8% | [10] 101%

COC1CC2c3ccccc3C1C(C)=[N+]2C (stereo not given)
inactive: [1] 110% | [2] 110% | [3] 88.7% | [4] 99.5% | [5] 98% | [6] 107% | [7] 94.2% | [8] 102% | [9] 95.6% | [10] 103%

CNC(=O)Oc1cccc(C(F)(F)F)c1
inactive: [1] 128% | [2] 113% | [3] 140% | [4] 103% | [5] 146% | [6] 118% | [7] 130% | [8] 122% | [9] 102% | [10] 101%

CC12CCC3C(CCC4Cc5[nH]c6ccccc6c5CC43C)C1CCC2O (stereo not given)
active: [1] -21.2% | [2] 5.1% | [5] -13.8% | [7] -10.7% | [8] 9.54%
inactive: [3] 48.3% | [4] 37.1% | [6] 47.5% | [9] 74.1% | [10] 20.6%

COc1cc2c(cc1OCc1ccccc1)C(CC(C)C)=[N+](C)CC2
inactive: [1] 93.6% | [2] 67.2% | [3] 85% | [4] 93% | [5] 93.9% | [6] 67.5% | [7] 68.2% | [8] 76.7% | [9] 50% | [10] 99.1%

COc1ccc(/C=C\c2cc(OC)c(OC)c(OC)c2)cc1OCC(=O)Nc1nc2ccc(OC(F)(F)F)cc2s1
active: [1] 6.56%
inactive: [2] 22.9% | [3] 26.4% | [4] 36.7% | [5] 26.4% | [6] 45.8% | [7] 40.8% | [8] 14% | [9] 58.7% | [10] 11.5%

C=CC1=C[C@@H]2[C@@H]3O[C@]4(CC[C@H](O4)[C@@H](C)C[C@@H](O)C3=O)C[C@H](O)C3=NCC[C@@]32CC1
active: [1] -26.7% | [2] 5.48% | [3] -82.2% | [4] -29.2% | [5] -67.3% | [6] -35.8% | [7] -35.9% | [8] -43.6% | [9] -31.5% | [10] -79%

CC[C@@H]1[C@@H](C)O[C@@](O)([C@@H](C)[C@H](O)[C@H](C)[C@H]2OC(=O)/C=C/C=C/[C@H](C)[C@@H]([C@@H](C)[C@@H](O)[C@H](C)[C@@]3(O)C[C@@H](O[C@H]4C[C@@H](O)[C@H](O)C(C)O4)[C@H](CC)[C@@H](C)O3)OC(=O)/C=C/C=C/[C@@H]2C)C[C@H]1O[C@@H]1C[C@@H](O)[C@H](O)C(C)O1 (stereo not given in full)
active: [1] -97.5% | [2] -71.6% | [3] -97% | [4] -68.3% | [5] -96.7% | [6] -86.3% | [7] -86.5% | [8] -96.8% | [9] -89.5% | [10] -83.9%

COc1ccc(/C=C\c2cc(OC)c(OC)c(OC)c2)c(NS(=O)(=O)c2ccc(Cl)cc2)c1O
inactive: [3] 58% | [5] 37.2% | [6] 16.2% | [9] 39.1% | [10] 12.8%
active: [1] -13.3% | [2] 9.26% | [4] 8.54% | [7] 0.936% | [8] 2.9%

CN1CC(=O)N(O)C1(C)c1cccnc1 (stereo not given)
inactive: [1] 115% | [2] 99.4% | [3] 102% | [4] 113% | [5] 106% | [6] 106% | [7] 96.4% | [8] 98.3% | [9] 98.9% | [10] 105%

Nc1ncnc2n[nH]nc12
inactive: [1] 57% | [2] 59.6% | [3] 55.1% | [4] 74.9% | [5] 75.8% | [6] 81% | [7] 53.5% | [8] 86.8% | [9] 58.1% | [10] 39.8%

Clc1ccc(CO/N=C(\Cn2ccnc2)c2ccc(Cl)cc2Cl)c(Cl)c1
inactive: [1] 21% | [6] 11.6%
active: [2] 1.68% | [3] -50.8% | [4] -11.5% | [5] -59.8% | [7] -13.3% | [8] -55.1% | [9] 6.73% | [10] -17.4%
